# High-throughput results: PubChem, National Center for Advancing Translational Sciences (NCATS)
# NS1 inh = qHTS Assay for Inhibitors of Influenza NS1 Protein Function | 270,000 compounds, 0.4% hits | AID 2326, 2010 | Potency, µM (titrated, usually from 46.1 µM), for inactives: top-dose activity, positive = more growth; further: potency means the concentration at half of the fitted maximal effect; actives are rising curves; nearly all actives have a fitted effect of over 50% in size
#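 Read-out: OD600 growth recovery of NS1-expressing budding yeast. Cells grown overnight at 30C in -URA glucose medium, washed, resuspended and diluted 1:100 in 2% galactose assay medium, pH 6.0. Same strain lacking NS1 served as positive control.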
# Shiga toxin inh = A qHTS for Small Molecule Inhibitors of Shiga Toxin; 290,000 compounds, 9.2% hits; inhibition, % at 38.7 µM; Vero cells, Shiga toxin protein synthesis inhibition reporter; AID 2315, 2010; in the data active means inhibition mostly above about 28%, no sharp cut-off; inactive means mostly below about 43%; further: 0% is about no effect
# Pf growth 48h = Primary qHTS for delayed death inhibitors of the malarial parasite plastid, 48 hour incubation; P. falciparum luciferase growth in erythrocytes, 48 h; 310,000 compounds, 5.9% hits; Potency, µM (doses to about 28.7 µM), for the others: at the top dose activity change, negative = inhibition, most hits filed as inhibitors; active means well fitted inhibition curve with a large enough effect; inconclusive means small, poorly fitted or top-dose-only effect, or another doubt; inactive means no such curve, though single readings can be large or run the other way; further: potency means the concentration at half of the fitted maximal effect; on the % scale 0 is the no-effect control and ±100 the full control effect
#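 Parasite viability was followed by luminescence of a genomically integrated firefly luciferase. Cultures held 0.1% parasitemia at 2% hematocrit (final), incubated under 5% CO2 at 37 C.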
# Pf growth 96h = Primary qHTS for delayed death inhibitors of the malarial parasite plastid, 96 hour incubation | P. falciparum luciferase reporter growth, 96 h | AID 504834, 2011 | 320,000 compounds, 6.9% hits | Potency, µM (highest dose often 28.7 µM), inactives show at the highest dose activity change, negative = inhibition, actives largely listed as inhibitors; active means well fitted inhibition curve with a large enough effect; inconclusive means small, poorly fitted or top-dose-only effect, or another doubt; inactive means no such curve, though single readings can be large or run the other way; further: potency means the concentration at half of the fitted maximal effect; on the % scale 0 is the no-effect control and ±100 the full control effect
#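 Plates of compound plus infected erythrocytes (2% hematocrit, 0.05% parasitemia final) incubate 96 hours, 37 C, 5% CO2. Detection reagent added; reduced luminescence from the parasites' luciferase reporter flags inhibition.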
# Cycloheximide cs = Cycloheximide Counterscreen for Small Molecule Inhibitors of Shiga Toxin. cell reporter, cycloheximide protein synthesis inhibition counterscreen. 300,000 compounds, 12% hits. max response, %; in the data active means max response mostly above about 13%, no sharp cut-off; inactive means mostly below about 14%; further: read at 38.3 µM for the half of the compounds with a filed dose; 0% is about no effect
# SARS PLpro yeast = qHTS of Yeast-based Assay for SARS-CoV PLP; S. cerevisiae expressing SARS-CoV PLpro, growth rescue; Potency, µM (top dose mostly 32.9 µM), for the others: at the highest dose activity, positive = growth rescue, hits mostly activators; 330,000 compounds, 0.19% hits; further: potency means the concentration at half of the fitted maximal effect; 0% is about no effect; nearly all actives have a fitted effect of over 55% in size
# Numbers without * were called inactive; ? = inconclusive; nt = no result given; [ ] = remark or other dose. A selection: hits, their analogues and other compounds. The true share with any hit is near 21%. Unless noted, the call rests on the fitted dose curve.
SMILES,NS1 inh,Shiga toxin inh,Pf growth 48h,Pf growth 96h,Cycloheximide cs,SARS PLpro yeast
O=C1c2ccccc2C(=O)C1Cc1cccc2ccccc12,-1%,66,nt,19%,20*,0%
CCOc1ncccc1C(=O)Nc1nc(SC)ns1,nt,66*,56%,132%,28*,0%
CCNc1nnc(-c2ccc(C)cc2)o1,-6%,107*,98%,10%,42*,-2%
Cc1ccc(Nc2ccc(-n3ccnc3)nn2)cc1C,-81%,2,?,10µM*,22*,-8%
Oc1cccc(N2Cc3ccccc3C2)c1,2%,31*,6%,22%,11,-3%
COc1ccc(/C=C(\C#N)C(=O)OCC(=O)Nc2ccc(-c3nc4ccc(C)cc4s3)cc2)cc1,0%,123*,91%,168%,28*,0%
COc1cccc(CNC(=O)C2CCCN(S(=O)(=O)c3c(C)[nH]c(=O)[nH]c3=O)C2)c1 (stereo not given),-6%,25,13%,nt,4,-7%
CCc1cc2c3c(c1)C1(C(=O)N3C(C)(C)C=C2C)C(C#N)=C(N)Oc2[nH]c(=O)[nH]c(=O)c21 (stereo not given),nt,-16,?,43%,17,-8%
CN(C)CCNC=C(C(=O)Nc1ccc(Cl)cc1Cl)C(=O)Nc1ccc(Cl)cc1Cl,3%,7,3.3µM*,1.9µM*,-4,-13%
CC1(C)O[C@@H]2C[C@H]3[C@H]4C[C@H](F)C5=CC(=O)C=C[C@@]5(C)[C@@H]4[C@H](O)C[C@]3(C)[C@]2(C(=O)CO)O1,nt,nt,-10%[12.8 µM],-24%[12.8 µM],nt,nt
COc1ccc(-n2c(O)c(/C=N/NS(=O)(=O)c3ccc(C)c([N+](=O)[O-])c3)c3ccccc3c2=O)cc1OC,6%,-10,?,12µM*,-4,0%
CC(C)CN1CC(=O)N2C(c3ccccc3)c3[nH]c4ccccc4c3C[C@H]2C1=O (stereo not given in full),12%,3,12µM*,?,-2,-1%
Cc1cccc(NC(=S)Nc2ccccn2)c1,-51%,62*,47%,33%,33*,0%
COc1ccc(OC)c(CN2CCN(C(=O)Cc3ccccc3)CC2)c1,9%,-2,-1%,12µM*,-1,5%
Cc1cccc(NC(=S)NC2CC3CCCC(C2)N3Cc2ccccc2)c1C (stereo not given),-2%,-9,5.9µM*,1%,-3,0%
CN1C/C(=C/c2ccncc2)C(=O)/C(=C/c2ccncc2)C1,-14%,36,2.6µM*,?,32*,-7%
CC1CC(=O)c2cnc(NCC3CCCO3)nc2C1 (stereo not given),1%,29,28%,9.3µM*,8,-2%
CCOCN(C(=O)Cn1cnc2ccccc21)c1c(C)cccc1CC,-2%,-16,?,0%,-1,0%
CCOc1ccc(NC(=O)c2ccccc2NC(=O)CN(C)CC(=O)Nc2ccc(C)cc2)cc1,7%,-9,10µM*,?,-3,1%
C=C1CC[C@H](O)C/C1=C/C=C1\CCC[C@]2(C)[C@@H]([C@H](C)/C=C/[C@H](C)C(C)C)CC[C@@H]12,nt,nt,?,-25%,nt,nt
CCc1ccc2c(c1)C(=O)c1ccccc1C2=O,4%,14*,257%,-21%,43*,0%
COc1ccc(/C(C)=N/NC(=O)c2nnn(-c3nonc3N)c2-c2cccs2)cc1OC,2%,16,-6%,-14%,1,-1%
O=C(NC1CCCCCC1)C1CC(=O)N(c2ccc(Cl)cc2)C1 (stereo not given),-16%,2,-6%,7%,-6,-1%
COC(=O)C[C@@](O)(CCC(C)(C)O)C(=O)O[C@@H]1C(OC)=C[C@]23CCCN2CCc2cc4c(cc2[C@@H]13)OCO4,nt,-12,nt,nt,-9,nt
COc1ccc(/C=C(/C#N)c2cccnc2)cc1OC,0%,-1,?,-16%,-2,-6%
SMILES,NS1 inh,Shiga toxin inh,Pf growth 48h,Pf growth 96h,Cycloheximide cs,SARS PLpro yeast
Cc1cc(N2Cc3ccccc3C2)ccc1C=O,-40%,70*,-26%,?,19*,-10%
N#Cc1ccc(NC(=O)N2CCC(c3nc4c(nnn4Cc4cccc(Cl)c4)c(=O)[nH]3)CC2)cc1,3%,13,?,7.4µM*,-2,1%
COc1ccc2c(CN(C)c3ccccc3)cc(=O)oc2c1,-53%,48,-11%,?,22*,-19%
COc1cc(C#N)ccc1OC(=O)C1CCN(C(=O)c2ccc(F)cc2)CC1,nt,nt,4%,12%,nt,-6%
Brc1ccc(Sc2cnc3ccccc3n2)cc1,6%,76*,3%,-3%,33*,nt
Cc1cc(NC(=O)c2c(Br)c(C)nn2C)no1,14%,39,-1%,0%,0,7%
